Assay [1] can be described thus: HepG2 liver cancer cell viability effects, profiling panel, resazurin fluorescence, 24 h, PK04 Diversity Set (AID 1172). The conditions noted are these: higher = more signal.
Assay [2] can be described thus: basal S. cerevisiae growth modulation, no modifier, primary screen, OD600, strain BY4716, 24 h, basal condition (AID 1173). The settings on record: OD600, 24 h, higher = more signal, called active from +8 up or from −8 down.
Assay [3] in a line: MM1S myeloma cell viability, profiling panel, resazurin fluorescence, basal, 24 h, PK04 Diversity Set (AID 1174). The settings on record: higher = more signal, called active from +8 up or from −8 down. A general note: The colour change of resazurin is a common sign of viable cells or microbes.
The target in assay [4] is Dihydroorotate dehydrogenase (quinone), mitochondrial (Plasmodium falciparum (isolate 3D7)) (UniProt Q08210). Kind of assay: PfDHODH enzyme inhibitors, primary screen, biochemical, C-terminal His tag, absorbance 600 nm (AID 1175).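 Also: recombinant parasite enzyme with a five histidine tag at its C terminus.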 The conditions noted are these: DCIP absorbance 600 nm, higher = more signal, called active from +8 up or from −8 down.
Chain of Dihydroorotate dehydrogenase (quinone), mitochondrial (Plasmodium falciparum (isolate 3D7)) (Q08210 whole entry, looked up): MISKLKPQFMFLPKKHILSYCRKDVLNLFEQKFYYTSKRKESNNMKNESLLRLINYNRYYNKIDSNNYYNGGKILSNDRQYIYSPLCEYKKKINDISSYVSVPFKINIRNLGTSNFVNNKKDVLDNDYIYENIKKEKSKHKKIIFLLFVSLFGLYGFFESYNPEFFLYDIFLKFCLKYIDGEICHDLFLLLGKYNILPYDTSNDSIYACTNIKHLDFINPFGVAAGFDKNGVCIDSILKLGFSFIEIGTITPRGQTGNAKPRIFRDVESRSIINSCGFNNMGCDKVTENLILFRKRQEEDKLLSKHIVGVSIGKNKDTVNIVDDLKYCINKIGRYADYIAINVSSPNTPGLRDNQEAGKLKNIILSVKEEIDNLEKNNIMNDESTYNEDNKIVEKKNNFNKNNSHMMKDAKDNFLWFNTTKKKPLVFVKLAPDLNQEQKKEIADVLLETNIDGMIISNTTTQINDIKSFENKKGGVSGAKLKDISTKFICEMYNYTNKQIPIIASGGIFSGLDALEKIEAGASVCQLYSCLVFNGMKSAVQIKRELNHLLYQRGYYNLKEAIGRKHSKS
A short description of assay [5]: P. aeruginosa biofilm formation inhibitors, primary screen, strain PAO1, LB-PBS medium, absorbance 600 nm (AID 1176). The settings on record: P. aeruginosa PAO1 growth/biofilm, A600, 12 h; higher = more signal.
Assay [6] in a line: S. cerevisiae RM11-1a growth modifiers, primary screen, strain RM11-1a, OD600, basal, 24 h (AID 1177).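 Also: cultures grown under basal conditions with no added stressor.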 The settings on record: OD600, 24 h, higher = more signal, called active from +8 up or from −8 down.
Assay [7] in a line: E. coli acrAB mutant growth effects, primary screen, E. coli filamentation inducers, strain DRC39, OD650, 24 h (AID 1178).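 Also: growth measured as culture turbidity by optical density at 650 nm.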 The settings on record: higher = more signal, called active from +8 up or from −8 down.
Assay [8] is described as follows: E. coli acrAB mutant growth effects, primary screen, E. coli filamentation inducers, strain DRC39, OD650, 48 h (AID 1179).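 Also: screen aims at cell division blockers that make cells filament.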 The settings on record: E. coli DRC39 delta-acrAB growth, higher = more signal, called active from +8 up or from −8 down.
A short description of assay [9]: RPMI8226 myeloma cell viability, profiling panel, resazurin fluorescence, basal, 24 h, PK04 Diversity Set (AID 1180).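 Also: RPMI8826 multiple myeloma cell line at 5000 cells per well.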 The settings on record: higher = more signal.
Assay [10] has as its target E3 ubiquitin-protein ligase XIAP (Homo sapiens) (UniProt P98170). Kind of assay: XIAP binders, primary screen, biophysical, small-molecule microarray, fluorescence 635 nm (AID 1181).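 Also: score merges 667 nm emission and signal to noise over triplicate slides.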 The settings on record: small-molecule microarray binding, higher = more signal.
The subject of assay [11] is XIP peptide (Xip251-270) binding. Put plainly: small-molecule binders of XIP peptide, primary screen, biochemical, small-molecule microarray, fluorescence 635/667 nm, 0.1 µg/mL protein (AID 1182). The settings on record: fluorescent protein binding, 635 nm, higher = more signal, called active from +8 up or from −8 down.
Another assay deals with XIP peptide (Xip251-270). Kind of assay: small-molecule binders of XIP peptide, primary screen, biochemical, small-molecule microarray, fluorescence 635/667 nm, 0.5 µg/mL protein (AID 1183). The conditions noted are these: small-molecule microarray binding, fluorescence 635 nm; higher = more signal.
Assay [12] in a line: Plasmodium falciparum growth inhibition, primary screen, strain 3D7, DAPI fluorescence, 100 nL (AID 1184).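 Also: parasites grown inside human red blood cells in medium with human serum.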 The conditions noted are these: P. falciparum 3D7 growth, 3 d, higher = more signal.
Assay [13] deals with Homeobox protein Hox-A13 (Mus musculus) (UniProt Q62424). Kind of assay: inhibitors of HoxA13-DNA binding, primary screen, biochemical, fluorescence polarization, labeled oligonucleotide (AID 1185). The conditions noted are these: 15 min, higher = more signal, called active from +8 up or from −8 down.
Chain of Homeobox protein Hox-A13 (Mus musculus) (Q62424 whole entry, looked up): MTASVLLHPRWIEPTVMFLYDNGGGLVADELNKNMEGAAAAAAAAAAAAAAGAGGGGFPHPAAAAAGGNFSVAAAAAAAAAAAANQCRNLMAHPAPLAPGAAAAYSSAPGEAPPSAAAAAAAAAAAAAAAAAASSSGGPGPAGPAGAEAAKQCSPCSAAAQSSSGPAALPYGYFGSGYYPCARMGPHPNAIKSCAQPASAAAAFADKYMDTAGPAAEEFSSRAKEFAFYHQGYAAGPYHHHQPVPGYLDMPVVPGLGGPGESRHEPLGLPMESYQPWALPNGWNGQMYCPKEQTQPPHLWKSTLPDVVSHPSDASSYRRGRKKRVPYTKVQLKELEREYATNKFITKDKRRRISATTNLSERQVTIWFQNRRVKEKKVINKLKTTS
A short description of assay [14]: inhibitors of hydroxyurea-induced Chk1 phosphorylation, primary screen, imaging, HeLa, phospho-Chk1 antibody, percent positive cells (AID 1186). The conditions noted are these: hydroxyurea-induced phospho-Chk1 immunofluorescence imaging, higher = more signal.
The nature of assay [15]: inhibitors of hydroxyurea-induced Chk1 phosphorylation, primary screen, imaging, HeLa, phospho-Chk1 nuclear intensity (AID 1187). The conditions noted are these: hydroxyurea-induced phospho-Chk1 immunofluorescence imaging, higher = more signal.

Calls of active or inactive are those of the source. Unless noted, no rule for the calls is given here.

Experimental findings from PubChem BioAssay are described below.

Chain of E3 ubiquitin-protein ligase XIAP (Homo sapiens) (P98170 whole entry, looked up): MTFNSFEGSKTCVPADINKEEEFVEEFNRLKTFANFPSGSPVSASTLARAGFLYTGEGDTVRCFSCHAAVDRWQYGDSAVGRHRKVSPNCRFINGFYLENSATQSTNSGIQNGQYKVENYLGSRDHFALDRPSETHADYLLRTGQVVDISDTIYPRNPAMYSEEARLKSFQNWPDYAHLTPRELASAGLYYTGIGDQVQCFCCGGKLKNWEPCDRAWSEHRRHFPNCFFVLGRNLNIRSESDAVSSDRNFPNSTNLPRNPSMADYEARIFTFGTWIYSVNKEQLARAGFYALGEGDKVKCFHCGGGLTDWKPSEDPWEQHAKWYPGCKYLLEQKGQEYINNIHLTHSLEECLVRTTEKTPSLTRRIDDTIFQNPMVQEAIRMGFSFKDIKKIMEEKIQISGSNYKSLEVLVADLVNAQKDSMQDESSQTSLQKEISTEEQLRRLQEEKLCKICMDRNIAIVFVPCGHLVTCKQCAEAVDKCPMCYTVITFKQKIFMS

In the case of `CCCC=C(CCC)[C@@H](NS(=O)(=O)c1ccc(Cl)cc1)c1ccccc1`, the z-score was 1.1 in [1]; 0.733 (inactive) in [2]; 0.604 (inactive) in [3]; 1.97 (inactive) in assay [5]; -0.233 (inactive) in assay [6]; -0.558 (inactive) in assay [7]. Further, the z-score in assay [8] is -1 (inactive); in [9] it was -0.321; in assay [12], -1.11; in assay [13], -1.87 (inactive); in assay [14] it was 0.081 (inactive); in assay [15] it was 0.268 (inactive). The composite z-score in assay [4] was -0.532 (inactive); in assay [10], 0.102; in [11], -0.641 (inactive); with XIP peptide (Xip251-270) it was 0.36.

For the compound `O=C(NCC(F)(F)F)[C@@H]1c2ccccc2C(=O)N(CC23CC4CC(CC(C4)C2)C3)[C@H]1c1ccc(CO)cc1`, the z-score in [1] is 0.26; in assay [2], -2.11 (inactive); in [3], -1.04 (inactive); in assay [5], 1.43 (inactive); in assay [6] it was -2.97 (inactive); in assay [7], 1.05 (inactive). The z-score in assay [8] was 0.823 (inactive); in assay [9], 0.582; in assay [12], -2.24; in assay [13], -4.02 (inactive); in [14], -0.254 (inactive); in [15], -0.371 (inactive). For the same compound, the composite z-score in [4] was -2.32 (inactive); in [10], 0.341; in assay [11] it was 0.35 (inactive); in the assay with XIP peptide (Xip251-270), 0.586.

For the compound `COc1ccc(C#Cc2ccc3c(c2)[C@]2(C(=O)N3)[C@H](C(=O)Nc3nc4ccccc4s3)[C@H]3C(=O)O[C@H](c4ccccc4)[C@H](c4ccccc4)N3[C@@H]2c2ccc(OCCO)cc2)cc1`, the z-score in assay [1] is 0.839; in [2], 2.43 (inactive); in [3] it was -0.625 (inactive); in assay [5], 2.93 (inactive); in assay [6], 2.53 (inactive); in assay [7], 0.544 (inactive). In addition, the z-score was 0.196 (inactive) in assay [8]; -0.639 in assay [9]; -0.668 in [12]; 1.71 (inactive) in assay [13]; 0.218 (inactive) in assay [14]; -0.0348 (inactive) in [15]. Moreover, the composite z-score in [4] is -22.3 (active); in assay [10] it was 0.0849; in assay [11] it was -0.509 (inactive); with XIP peptide (Xip251-270), 0.782.

Take `CO[C@H]1O[C@H](CO)[C@@H](OC(=O)Nc2ccc3c(c2)OCO3)[C@@H]2OC(=O)[C@@H](Cc3ccccc3)C/C=C/C[C@H](Cc3ccccc3)C(=O)O[C@@H]12`: the z-score was -1.37 in assay [1]; 0.904 (inactive) in assay [2]; -2.59 (inactive) in assay [3]; 0.509 (inactive) in assay [5]; 2.14 (inactive) in assay [6]; 0.307 (inactive) in assay [7]. Further, the z-score in assay [8] was 0.312 (inactive); in assay [9] it was -1.38; in assay [12] it was -0.967; in [13], -8.19 (active); in assay [14], -0.508 (inactive); in assay [15], -0.215 (inactive). Further, the composite z-score in assay [4] is -0.675 (inactive); in assay [10] it was 0.785; in assay [11] it was 0.462 (inactive); with XIP peptide (Xip251-270), 0.692.

For the compound `CN(C)C(=O)[C@]1(Cc2ccccc2)N=C(c2ccc(OCCCO)cc2)O[C@@H]1c1ccccc1`, the z-score was 0.0784 in assay [1]; -1.32 (inactive) in [2]; 0.324 (inactive) in [3]; -0.304 (inactive) in assay [5]; 0.597 (inactive) in [6]; -0.809 (inactive) in assay [7]. Also, the z-score is -0.591 (inactive) in assay [8]; -0.247 in assay [9]; -2.38 in assay [12]; -6.32 (inactive) in assay [13]; -0.752 (inactive) in assay [14]; -0.755 (inactive) in assay [15]. For the same compound, the composite z-score in [4] was 0.179 (inactive); in assay [10], 0.125; in [11], 0.895 (inactive); with XIP peptide (Xip251-270), 0.851.

In the case of `CC[C@H](C)C(=O)O[C@H]1CC[C@]2(C)C3=C(CCC2C1(C)C)[C@]1(C)CC[C@H]([C@H](C)CCCC(C)C)[C@@]1(C)CC3` (some centres not stated), the z-score in [1] was 1.06; in assay [2], 0.31 (inactive); in assay [3], 0.0978 (inactive); in [5], -0.283 (inactive); in assay [6], 0.295 (inactive); in assay [7] it was 2.06 (inactive). Also, the z-score in [8] is 1.47 (inactive); in [9] it was 1.09; in assay [12], 0.231; in assay [13], -1.34 (inactive); in assay [14] it was -0.719 (inactive); in assay [15], -0.829 (inactive). For the same compound, the composite z-score in assay [4] was 0.454 (inactive); in assay [10] it was -0.304; in assay [11], 0.146 (inactive); in the assay on XIP peptide (Xip251-270), -0.273.

For `COCCOC(=O)N1C(=O)[C@@]2(c3cc(C#CCCO)ccc31)[C@H](C(=O)N1CCN(c3ncccn3)CC1)[C@H]1C(=O)O[C@H](c3ccccc3)[C@H](c3ccccc3)N1[C@@H]2c1ccc(O)cc1`, the z-score in assay [1] is -0.335; in assay [2], -0.142 (inactive); in [3], 0.359 (inactive); in assay [5], 1.85 (inactive); in assay [6], 0.135 (inactive); in assay [7] it was 0.947 (inactive). Also, the z-score in assay [8] was 1.6 (inactive); in assay [9], 0.818; in [12] it was -0.278; in assay [13] it was -2.3 (inactive); in [14] it was -0.416 (inactive); in [15] it was -0.772 (inactive). Further, the composite z-score in [4] is -1.22 (inactive); in assay [10], -0.031; in [11], 1.43 (inactive); with XIP peptide (Xip251-270), 0.802.
